Results on 14 compounds are retold here after PubChem BioAssay.

The target of one assay is Albumin (Bos taurus) (UniProt P02769). Description: bovine serum albumin binders on microarray, profiling panel, artefact control for SMM control protein annotation, biochemical, small-molecule microarray, Alexa647 label, 635/667 nm fluorescence (AID 1118).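 Also: score merges 667 nm emission intensity and signal-to-noise per printed compound spot.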 To be noted: BSA-A647 binding, fluorescence 635 nm, higher = more signal.
Albumin (Bos taurus), sequence (P02769 whole entry, looked up): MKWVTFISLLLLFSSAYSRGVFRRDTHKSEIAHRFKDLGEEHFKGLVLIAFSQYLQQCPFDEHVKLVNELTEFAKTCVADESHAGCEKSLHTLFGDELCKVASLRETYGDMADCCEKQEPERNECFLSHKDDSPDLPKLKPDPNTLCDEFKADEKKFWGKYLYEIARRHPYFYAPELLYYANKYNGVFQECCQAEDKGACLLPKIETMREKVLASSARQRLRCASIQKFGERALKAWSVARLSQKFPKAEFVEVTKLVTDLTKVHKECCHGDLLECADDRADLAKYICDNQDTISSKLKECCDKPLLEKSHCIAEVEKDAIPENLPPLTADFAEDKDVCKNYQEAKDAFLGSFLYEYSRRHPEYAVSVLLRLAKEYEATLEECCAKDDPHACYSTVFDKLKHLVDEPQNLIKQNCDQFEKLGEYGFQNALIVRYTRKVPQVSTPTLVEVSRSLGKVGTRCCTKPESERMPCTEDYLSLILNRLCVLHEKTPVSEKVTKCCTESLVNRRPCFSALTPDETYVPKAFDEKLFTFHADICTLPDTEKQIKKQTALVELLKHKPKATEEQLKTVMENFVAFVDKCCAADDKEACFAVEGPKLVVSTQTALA
Assay [1] in a line: small-molecule microarray binders of probe aXIP, primary screen, biochemical, NeuroSMM set, 635/667 nm fluorescence (AID 1119).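 Also: probe is the protein aXip251-270 applied at 1 µg/mL to compound-printed slides; binding of probe to printed compounds measured as 667 nm fluorescence plus signal to noise.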 The note with it: higher = more signal, called active from +8 up or from −8 down.
Assay [2] is described as follows: small-molecule binders of probe aNOTCH3, primary screen, biochemical, small-molecule microarray, 635/667 nm fluorescence (AID 1120).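 Also: probe is a biotin-tagged antibody raised against NOTCH3 rather than NOTCH3 protein; score merges spot fluorescence near 667 nm with spot signal to noise.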 The note with it: higher = more signal.
Assay [3] is described as follows: small-molecule binders of probe aNOTCH2, primary screen, biochemical, small-molecule microarray, 635/667 nm fluorescence (AID 1121).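 Also: score merges feature fluorescence read at 667 nm with its signal to noise.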 The note with it: higher = more signal.
The target of assay [4] is Carbonic anhydrase 2 (Homo sapiens) (UniProt P00918). The experiment in a line: CAII small-molecule binders, profiling panel, biochemical, small-molecule microarray, Alexa647-labelled CAII (AID 1122). The note with it: CAII-A647 binding fluorescence, higher = more signal.
Assay [5] can be described thus: COS7 lysate on small-molecule microarray, probe aHis, 635 nm (AID 1123).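 Also: z-score combines 667nm fluorescence intensity with signal-to-noise per printed compound spot.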 To be noted: COS7 cell lysate, fluorescence, higher = more signal.
Assay [6] in a line: compound binding in COS7 lysate, probe aLAP1, primary screen, cell lysate, small-molecule microarray (AID 1124).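 Also: lysate comes from COS7 cells expressing LAP1 and is applied at 0.3 µg/mL; score merges spot fluorescence near 667 nm with signal-to-noise over triplicate slides.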 The note with it: probe aLAP1, fluorescence, higher = more signal.
In another assay the test system is Sam68 (KHDRBS1). Description: Sam68 small-molecule binders, primary screen, biochemical, small-molecule microarray, 635 nm fluorescence (AID 1125).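 Also: score merges 667 nm channel intensity with signal to noise over triplicate slides.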 The note with it: small-molecule microarray binding, higher = more signal.
The test system of assay [7] is Chordin-like protein 2 (CHRDL2). The experiment in a line: CHRDL2 small-molecule binders, primary screen, biochemical, small-molecule microarray, 635 nm fluorescence (AID 1126).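 Also: printed compound slides probed with Chrdl2 protein at 4 µg/mL for 1 h at 4 C; score merges 667 nm emission intensity with signal to noise over three replicate slides.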 To be noted: small-molecule microarray binding, fluorescence 635 nm; higher = more signal.
Assay [8] has as its target Concanavalin-A (Canavalia ensiformis) (UniProt P02866). The experiment in a line: ConA small-molecule binders, primary screen, artefact control for SMM control protein annotation, biochemical, small-molecule microarray, Alexa647 label, 635 nm (AID 1127).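 Also: z combines 667 nm emission intensity with signal-to-noise across three replicate slides.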 The note with it: ConA-A647 binding fluorescence, higher = more signal.

The source made the active and inactive calls.

Concanavalin-A (Canavalia ensiformis), sequence (P02866 whole entry, looked up): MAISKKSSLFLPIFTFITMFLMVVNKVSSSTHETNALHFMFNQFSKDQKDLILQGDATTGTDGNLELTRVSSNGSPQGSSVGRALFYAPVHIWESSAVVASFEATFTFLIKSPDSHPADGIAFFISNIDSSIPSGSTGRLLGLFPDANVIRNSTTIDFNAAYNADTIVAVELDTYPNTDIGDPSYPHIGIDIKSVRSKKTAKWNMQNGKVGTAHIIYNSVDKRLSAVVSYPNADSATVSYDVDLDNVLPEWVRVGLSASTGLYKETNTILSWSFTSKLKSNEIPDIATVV

As to `NC(=O)NCC#Cc1ccc2c(c1)[C@]1(C(=O)N2)[C@H](C(=O)O)[C@H]2C(=O)O[C@H](c3ccccc3)[C@H](c3ccccc3)N2[C@@H]1c1ccccc1OCCO`, the composite z-score is 0.501 with Albumin (Bos taurus); 0.199 in [2]; 0.0505 in [3]; 0.372 in assay [4]; 0.329 in [5]; -0.0878 in [6]. For the same compound, the figures for the composite z-score (in the assay with Sam68 (KHDRBS1); in [7]; in assay [8]) were 0.685, 0.915 and 1.11, respectively. In addition, in assay [1], the composite Z-score was 0.434 (inactive).

Regarding `COc1ccc([Si](C)(C)[C@H]2[C@H](CCn3cc([C@H](O)c4ccccc4)nn3)O[C@@]3(C(=O)N(Cc4cccc(N5C(=O)c6cccc7cccc5c67)c4)c4ccccc43)[C@@H]2C)cc1`, the composite z-score with Albumin (Bos taurus) was 0.145; in assay [2], -0.185; in [3], -0.159; in assay [4], 0.339; in [5], 0.501; in assay [6] it was -0.0631. The composite z-score was 0.258 with Sam68 (KHDRBS1), -1.54 in [7] and -0.24 in [8]. Further, the composite Z-score in assay [1] was 0.674 (inactive).

For `O=C(N1CCCCC1)[C@@]1(Cc2ccccc2)COC(c2ccc(OCCCO)cc2)=N1`, the composite z-score turned out to be 0.874 with Albumin (Bos taurus); 0.501 in [2]; 0.313 in assay [3]; 0.714 in assay [4]; 2.44 in assay [5]; 0.409 in [6]. In addition, the composite z-score is 1.33 in the assay with Sam68 (KHDRBS1), -0.729 in assay [7] and 0.892 in assay [8]. The composite Z-score in [1] is 0.986 (inactive).

With `COc1ccc(C(O)C2C=CC3C(=O)N(Cc4ccccc4)C(=O)C3N2n2cnnc2)c2ccccc12` (stereo not given), the composite z-score was 0.626 with Albumin (Bos taurus); -0.0238 in assay [2]; -0.125 in assay [3]; 0.783 in [4]; 1.65 in [5]; 0.686 in assay [6]. The composite z-score in the assay with Sam68 (KHDRBS1) was 1.01; in assay [7], -2.13; in [8] it was 0.388. The composite Z-score in [1] is 0.624 (inactive).

As to `C=CCC(OC(C)=O)[C@@H]1[C@@H](N(Cc2cc3ccccc3o2)C(=O)Cc2ccc(F)cc2)c2cc(OCCCO)ccc2N1C(=O)c1ccc2ccccc2n1` (stereo not given in full), the composite z-score is 0.124 with Albumin (Bos taurus); -0.136 in assay [2]; -0.104 in assay [3]; -0.183 in [4]; 0.178 in assay [5]; 0.104 in assay [6]. Besides, the composite z-score with Sam68 (KHDRBS1) was -0.847; in assay [7], 0.344; in assay [8], -0.0002. The composite Z-score in assay [1] is -0.16 (inactive).

Turning to `COc1ccc([Si](C)(C)[C@H]2[C@H](CCn3cc(CCO)nn3)O[C@@]3(C(=O)N(Cc4ccc(N5C(=O)c6cccc7cccc5c67)cc4)c4ccccc43)[C@@H]2C)cc1`, the composite z-score in the assay with Albumin (Bos taurus) is 0.627; in assay [2], 0.0996; in assay [3], -0.14; in assay [4], 0.345; in assay [5] it was 1.04; in [6], 0.303. Also, the results for the composite z-score (in the assay on Sam68 (KHDRBS1); in [7]; in assay [8]) were 1.29, 0.628 and 0.962, respectively. For the same compound, the composite Z-score in assay [1] was -0.777 (inactive).

`COc1ccc(C(O)C2C=CC3C(=O)N(C)C(=O)C3N2N2CCCCC2)cc1` (stereo not given): the composite z-score with Albumin (Bos taurus) amounted to 0.999; in assay [2] it was 0.272; in assay [3] it was 0.233; in assay [4], 0.761; in [5], 2.14; in [6], 0.986. The composite z-score is 1.1 in the assay on Sam68 (KHDRBS1), 0.248 in assay [7] and 1.11 in [8]. In addition, in assay [1], the composite Z-score is 0.0811 (inactive).

With `O=C(CS)NCCCCCCNC(=O)[C@H]1C[C@H]2C(=O)N[C@@H](Cc3ccccc3)C(=O)N2[C@H]1c1cccc(OCCO)c1`, the composite z-score in the assay with Albumin (Bos taurus) is -0.428; in assay [2], 0.605; in assay [3] it was -0.084; in [4], 0.684; in assay [5], 2.21; in assay [6] it was 0.519. The composite z-score with Sam68 (KHDRBS1) was 1.29; in assay [7] it was 1.24; in assay [8], 0.892. In addition, the composite Z-score in assay [1] is 0.131 (inactive).

Turning to `CCOC(=O)[C@H]1C/C=C/C[C@H](C(=O)OCC)C(=O)O[C@H]2[C@@H](OC)O[C@H](CO)[C@@H](OC(=O)Nc3ccc(OC)cc3)[C@@H]2OC1=O`, the composite z-score with Albumin (Bos taurus) was 0.441; in assay [2] it was 0.292; in [3] it was 0.0196; in [4], 0.475; in assay [5] it was 0.984; in assay [6], 1.16. Further, the values for the composite z-score (in the assay with Sam68 (KHDRBS1); in [7]; in assay [8]) were 1.32, 0.37 and 0.92, respectively. Besides, the composite Z-score in [1] was 0.937 (inactive).

As to `Cc1ccc(S[C@]2(C(=O)O)CC(=O)N(Cc3ccccc3Cl)[C@@H]2c2ccc(CO)cc2)cc1`, the composite z-score in the assay with Albumin (Bos taurus) is 0.489; in assay [2], -0.159; in assay [3] it was -0.0519; in assay [4] it was 0.75; in assay [5], 1.72; in assay [6] it was 0.591. Further, the composite z-score is -0.503 with Sam68 (KHDRBS1), -0.828 in assay [7] and -0.503 in assay [8]. The composite Z-score in assay [1] was -0.173 (inactive).

For the compound `Cc1ccc(S[C@]2(C(=O)NCCN3CCOCC3)CC(=O)N(Cc3ccccc3C(F)(F)F)[C@@H]2c2ccc(CO)cc2I)cc1`, the composite z-score with Albumin (Bos taurus) is 0.274; in assay [2], -0.171; in assay [3], -0.131; in assay [4] it was 0.371; in assay [5], 0.702; in assay [6], 0.23. The composite z-score in the assay with Sam68 (KHDRBS1) was 0.397; in [7] it was -0.777; in assay [8], -0.278. Moreover, the composite Z-score in assay [1] was 0.139 (inactive).

In the case of `O=C1NCC(=O)N2[C@@H]1C[C@@H](C(=O)O)[C@H]2c1ccc(O)cc1`, the composite z-score is -0.575 in the assay with Albumin (Bos taurus); 0.0397 in [2]; -0.14 in assay [3]; 0.165 in assay [4]; 2.25 in assay [5]; 0.0452 in assay [6]. In addition, the composite z-score in the assay on Sam68 (KHDRBS1) is 1.31; in [7] it was 1.48; in assay [8], 1.07. Moreover, the composite Z-score in assay [1] is -0.0127 (inactive).

`CC(C)(C)OC(=O)CC[C@]1(C(=O)NCCN2CCOCC2)N=C(c2ccc(OCCCO)cc2)O[C@H]1c1ccccc1N=[N+]=[N-]`: the composite z-score in the assay with Albumin (Bos taurus) was 0.942; in assay [2], 0.286; in [3], 0.0684; in [4], 0.82; in assay [5], 3.05; in assay [6], 1.22. Moreover, the composite z-score is 1.31 in the assay with Sam68 (KHDRBS1), 0.186 in [7] and 0.373 in assay [8]. In [1], the composite Z-score was 0.489 (inactive).

On to `CN(C)CCCNC(=O)[C@@]1(c2ccc([N+](=O)[O-])cc2)CC(=O)N(CC23CC4CC(CC(C4)C2)C3)[C@@H]1c1ccc(CO)cc1`, for which the composite z-score in the assay with Albumin (Bos taurus) is 0.0561; in assay [2], 0.683; in [3], 0.094; in assay [4], 0.49; in [5] it was 3.43; in [6], 0.82. In addition, the composite z-score is 1.3 in the assay with Sam68 (KHDRBS1), 1.07 in assay [7] and 1.15 in assay [8]. The composite Z-score in assay [1] was -0.137 (inactive).
